From PubChem BioAssay (NCATS)
Values joined by “and” are separate entries in the source; they are usually repeats but may differ in a detail not shown here. Identical values can stand only once. Inconclusive results are not listed. Some structures have more than one record in an assay (separate samples or runs), and their calls can disagree. Active and inactive are the calls of the source. Unless noted, calls come from the whole dose curve; as a rule, active = well fitted inhibition curve with a large enough effect; inconclusive = small, poorly fitted or top-dose-only effect; inactive = no such curve, though single readings can be large or run the other way.

Experiments:
[1] = qHTS profiling of the MIPE4 collection as inhibitors of Plasmodium falciparum (DD2) proliferation (AID 743345; call rule not given here); conditions: P. falciparum Dd2 in erythrocytes, SYBR Green DNA, 72 h; at 28.5 µM (top of the series) unless noted
Summary of the method: (§1)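 Parasite DNA was quantified by SYBR Green I fluorescence (ex 485, em 535 nm) after overnight lysis in saponin/Triton buffer at room temperature. Cultures at 0.3% parasitemia and 2.5% hematocrit were first exposed to compound for 72 h at 37 C; signals were normalised to artemisinin (0.29 uM) and vehicle wells.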

[2] = qHTS profiling of the MIPE4 collection as inhibitors of Plasmodium falciparum (HB3) proliferation (AID 743347; call rule not given here;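 note: plate controls were DMSO vehicle wells for no effect and artemisinin wells for full effect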); conditions: P. falciparum HB3 in erythrocytes, SYBR Green DNA, 72 h; at 28.5 µM (top of the series) unless noted
Summary of the method: as §1

[3] = High-throughput drug toxicity screening in the BPDCN cell line Gen2.2 (AID 1224824; call rule not given here;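 note: cells exposed to compounds for 48 h before reading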); conditions: Gen2.2 BPDCN cells; at 45.8 µM (top of the series) unless noted
Summary of the method: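 Readout is ATP luminescence from Gen2.2 cells after two days of drug exposure in serum-containing medium at 37 °C. Values express percent activity, with vehicle defining full signal and 9.2 uM bortezomib defining zero.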

[4] = High-throughput drug toxicity screening in the BPDCN cell line Cal-1 (AID 1224825; call rule not given here); conditions: Cal-1 BPDCN cell viability, qHTS; at 45.8 µM (top of the series) unless noted
Summary of the method: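 CellTiter-Glo luminescence after 48 h compound exposure; percent activity scaled with DMSO as 100% and bortezomib (9.2 uM final) as 0%. Cal-1 cells seeded at 500/well in RPMI, 10% FBS, no phenol red.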

[5] = qHTS assay for measurement of the activity of small molecule inhibitors on Zika virus induced Caspase-3 activity in human iPSC derived neural progenitor cells (hNPCs) (AID 1224857); note: nearly all actives have a fitted effect of over 65% in size; note: potency is the fitted concentration of half-maximal effect
Summary of the method: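 Percent inhibition of virus-induced caspase-3/7 luminescence (Caspase-Glo), scaled between uninfected cells and Zika-infected cells. hNPCs received compound 1 hr before ZIKV at 2 FFU/cell, with 6 hours infection at 37 C.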

[6] = qHTS assay for measurement of the activity of small molecule inhibitors on Zika virus induced Caspase-3 activity in human astrocytoma cells (AID 1224859);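 note: plate controls were ZIKV-infected untreated cells for no effect and uninfected cells for full effect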
Summary of the method: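 Luminescent caspase-3/7 read-out (30 min reagent, room temperature) in human SNB-19 cells infected 6 h with ZIKV (2 FFU/cell) after 1 h compound pre-incubation; Data were normalised to uninfected and infected wells.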

[7] = qHTS Screen of the MIPE 4.0 Collection Against Ewings Sarcoma (RDES) (AID 1259252); note: nearly all actives have a fitted effect of over 35% in size; note: potency is the fitted concentration of half-maximal effect
Summary of the method: (§2)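 Dose series incubated 48 h with cells in RPMI plus 5% FBS, glutamine and penicillin/streptomycin; cell viability then quantified via CellTiter-Glo.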

[8] = qHTS Screen of the MIPE 4.0 Collection Against Ewings Sarcoma (TC71) (AID 1259253); note: nearly all actives have a fitted effect of over 40% in size; note: potency is the fitted concentration of half-maximal effect
Summary of the method: as §2

[9] = qHTS profiling of the MIPE4 collection as inhibitors of Plasmodium falciparum (DD2) proliferation (Rep 2) (AID 743346; call rule not given here); conditions: P. falciparum Dd2 in erythrocytes, SYBR Green DNA, 72 h; at 28.5 µM (top of the series) unless noted
Summary of the method: as §1

[10] = qHTS Screen of the MIPE 4.0 Collection Against Ewings Sarcoma (EW8) (AID 1259255); note: nearly all actives have a fitted effect of over 35% in size; note: potency is the fitted concentration of half-maximal effect;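 for viability: 100% = DMSO-treated cells and 0% = medium-only wells without cells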
Summary of the method: as §2

Row | SMILES | parasite growth remaining, % of DMSO control (lower = more inhibition) [1] | growth, % of control [2] | cell viability, % of control (lower = more cytotoxic) [3] | viability (% of control) [4] | Potency [5] | Potency [6] | Potency [7] | Potency [8] | parasite growth, % of control (lower = inhibition) [9] | Potency [10]
1 | C[C@]12CCC(=O)C=C1CC[C@@H]1[C@H]2[C@@H](O)C[C@@]2(C)[C@H]1CC[C@]2(O)C(=O)CO | 93.1% | 63% | 208% | 71.5% | inactive | inactive | 20.9 µM (active) | inactive | – | –
2 | COc1ccc2cc([C@H](C)C(=O)O)ccc2c1 | 100% | 102% | 127% | 135% | inactive | inactive | inactive | inactive | 91% | inactive
3 | Nc1ncn([C@H]2C[C@H](O)[C@@H](CO)O2)c(=O)n1 | 99.3% | 81.1% | 125% | 47.1% | inactive | inactive | 0.418 µM (active) | 2.35 µM (active) | 91.2% | –
4 | O=C(OC1C[C@H]2CC[C@@H](C1)[N+]21CCCC1)C(O)(c1ccccc1)c1ccccc1 (some centres not stated) | – | 17.4% | 120% | 99.2% | inactive | inactive | inactive | inactive | – | inactive
5 | C[Se]CCC(N)C(=O)O (configuration not stated) | 105% [at 57.5 µM] | 86.5% [at 57.5 µM] | 170% [at 92.2 µM] | 109% [at 92.2 µM] | inactive | inactive | inactive | inactive | – | –
6 | Oc1ccc(OCc2ccccc2)cc1 | 123% | 89.5% | 226% | 18.2% | inactive and 11.8 µM (active) | inactive | 2.35 µM (active) | 9.35 µM (active) | 83.5% | –
7 | CC(=O)Nc1ccc(O)cc1 | – | – | 105% | 33.3% | inactive | inactive | inactive | inactive | – | –
8 | COc1ccccc1N1CCN(CCN(C(=O)C2CCCCC2)c2ccccn2)CC1 | 78.2% | 83.7% | 39.9% | 80.8% | inactive | inactive | inactive | inactive | 40.7% | –
9 | O=Nc1c(-c2c(O)[nH]c3cc(Br)ccc23)[nH]c2ccccc12 | 6.11% | 1.37% | 1.04% | 1.62% | inactive | inactive | 3.32 µM (active) | 7.43 µM (active) | – | 4.18 µM (active)
10 | Cc1cc2cc3c(C)cc(=O)oc3c(C)c2o1 | 95.8% | 76.7% | 16.3% | 8.43% | inactive | inactive | 7.43 µM (active) | 11.8 µM (active) | 91.1% | –
11 | COC(=O)C1=C(C)NC(C)=C(C(=O)OC(C)C)C1c1cccc2nonc12 (configuration not stated) | 96.4% | 99.6% | 131% | 105% | inactive | inactive | 23.5 µM (active) | 26.4 µM (active) | 120% | –
12 | CC(C)(S)[C@@H](N)C(=O)O | 127% | 95.7% | 117% | 106% | inactive | inactive | inactive | inactive | 76.1% | –
13 | COc1c(O)cc2c(c1O)[C@@H]1O[C@H](CO)[C@@H](O)[C@H](O)[C@H]1OC2=O | 100% | 116% | 123% | 97.8% | inactive | inactive | inactive | inactive | 81.9% | inactive
14 | CN(C)CCc1c[nH]c2ccc(Cn3cncn3)cc12 | 102% | 99.9% | 102% | 54.2% | inactive | inactive | inactive | inactive | 62.6% | inactive
15 | CCCCc1ccc2nc(NC(=O)OC)[nH]c2c1 | 85.9% | 27.6% | 47.1% | 13.4% | inactive | inactive | 0.0105 µM (active) | 0.0187 µM (active) | – | 0.0093 µM (active)
16 | COc1cc(OC)c(C(=O)CCCN2CCCC2)c(OC)c1 | 120% | 75.7% | 165% | 101% | inactive | inactive | inactive | inactive | – | inactive
17 | CC1(C)C(=O)N(CCN2CCC(C(=O)c3ccc(F)cc3)CC2)c2ccccc21 | 15.4% | 34.5% | 37.4% | 85.6% | inactive | inactive | inactive | inactive | 26.2% | inactive
18 | O=C(O)c1cccnc1Nc1cccc(C(F)(F)F)c1 | 87.2% | 74% | 122% | 88.7% | inactive | inactive | inactive | inactive | 77.4% | –
19 | CC(=O)N1CCN(c2ccc(OC[C@H]3CO[C@](Cn4ccnc4)(c4ccc(Cl)cc4Cl)O3)cc2)CC1 | – | 6.71% | 64.7% | 22.2% | inactive | inactive | 16.6 µM (active) | – | – | –
20 | COC(=O)C1=C(C)NC(C)=C(C(=O)OCCCN2CCC(c3ccccc3)(c3ccccc3)CC2)C1c1cccc([N+](=O)[O-])c1 (configuration not stated) | 107% | 102% | 109% | 123% | inactive | inactive | – | 20.9 µM (active) | 86.6% | 18.7 µM (active)
21 | COc1cc(C(C)=O)ccc1OCCCN1CCC(c2noc3cc(F)ccc23)CC1 | 54.6% | 54.6% | 69.7% | 52.5% | inactive | inactive | – | – | 40.6% | –
